Assay results: PubChem BioAssay
The source made the active and inactive calls. Cut-off read from the data, not from the text of the source, unless noted: active = inhibition above about 80%; inactive = the rest.

How the values were obtained:
[1] = viability loss with induced miR-34 in A549 – imaging, A549 dox-inducible miR-34, nuclei and caspase counts, primary screen (AID 1347080;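 active = compounds whose cell count with miR-34 switched on is under 0.7 times the count with it off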); conditions: A549 miR-34 inducible, Hoechst nuclei count, 48 h
[2] = MELAS cybrid and Rieske KO viability enhancers – cell-based, MELAS cybrids, Rieske KO mouse fibroblasts, CellTiter-Glo, primary screen (AID 1508586;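 active = mean z-score across replicates of 1.96 or higher in either the MELAS or the Rieske mutant cell line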;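 note: z relative to plate mean and SD of compound and empty wells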); conditions: low glucose
[3] = growth inhibition, single agent or in combination, cell-based, chromothripsis tumors, cisplatin or BGB combos (AID 1671449); conditions: LFS_MB_P medulloblastoma cells;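 note: cells exposed for 96 hours; 0% = vehicle DMSO and 100% = killing by high DMSO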
[4] = growth inhibition, single agent and combos, cell-based, chromothripsis tumors, cisplatin or BGB combos (AID 1671450); conditions: HDN33 neuroblastoma cells, stronger effect = higher value;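 note: cells exposed to compound for four days; 0% = vehicle DMSO and 100% = cell killing by high DMSO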
[5] = growth inhibition, single agents and combos, ICB984, cell-based, cisplatin or BGB combos, synergistic combos for chromothripsis tumors (AID 1671451; call rule not given here;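 note: cells exposed for 96 hours before readout; 0% = vehicle DMSO and 100% = killing by high DMSO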); conditions: ICB984 medulloblastoma cells, drug combinations, stronger effect = higher value
[6] = growth inhibition, single agents and combos, LFS_MB_1R, cell-based, cisplatin or BGB combos, synergistic combos for chromothripsis tumors (AID 1671452); conditions: LFS_MB_1R medulloblastoma cells, stronger effect = higher value;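 note: cells exposed for 96 hours before readout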
[7] = growth inhibition, single agents and combos, HTB85, cell-based, BGB or cisplatin IC20 combos, synergistic combos for chromothripsis tumors (AID 1671453); conditions: HTB85 osteosarcoma cells, drug combinations, stronger effect = higher value;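 note: cells exposed for 96 hours before readout; 0% = vehicle DMSO and 100% = high DMSO killing control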
[8] = growth inhibition, single agents and combos, CRL2098, cell-based, BGB or cisplatin IC20 combos, synergistic combos for chromothripsis tumors (AID 1671454); conditions: CRL2098 osteosarcoma cells, drug combinations, stronger effect = higher value;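 note: cells exposed for 96 h before readout; 0% = vehicle DMSO and 100% = killing by high DMSO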
[9] = growth inhibition, single agents and combos, HD-MB03, cell-based, BGB or cisplatin IC20 combos, synergistic combos for chromothripsis tumors (AID 1671455; in the data active = inhibition above about 83%;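 note: 0% = vehicle DMSO and 100% = high DMSO as cytotoxic control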); conditions: HD-MB03 medulloblastoma cells, stronger effect = higher value
[10] = growth inhibition, single agents and combos, UWB1.289, cell-based, BGB or cisplatin combos, synergistic combos for chromothripsis tumors (AID 1671456); conditions: UWB1.289 ovarian carcinoma cells, stronger effect = higher value;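 note: cells exposed to compound for four days; 0% = vehicle DMSO and 100% = killing by high DMSO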
[11] = growth inhibition, single agents and combos, LFS_MB_2R, cell-based, cisplatin combos, synergistic combos for chromothripsis tumors (AID 1671457); conditions: LFS_MB_2R medulloblastoma cells, stronger effect = higher value;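 note: cells exposed to compound for four days before readout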
[12] = growth inhibition, MDA-MB-436, cell-based, BGB or cisplatin combos, synergistic combos for chromothripsis tumors (AID 1671458; call rule not given here;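 note: cells exposed for 96 hours; 0% = vehicle DMSO and 100% = killing by high DMSO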); conditions: MDA-MB-436 breast carcinoma growth inhibition, drug combinations, stronger effect = higher value
[13] = UWB1.289_BRCA1 ovarian cancer growth, cell-based, BGB or cisplatin combinations (AID 1671459); conditions: UWB1.289 BRCA1 ovarian carcinoma, drug combinations, stronger effect = higher value
[14] = drug combination toxicity in non-malignant astrocytes – cell-based, BGB or cisplatin IC20 combos, cytotoxicity control for chromothriptic childhood tumor combination screen (AID 1671460); conditions: Human astrocytes, viability inhibition, drug combinations, at 0.5 µM, stronger effect = higher value;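 note: cells exposed to compounds for 96 hours before viability readout; 0% = vehicle and 100% = killing control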
[15] = BT084 cell growth, single and combined drugs, ICGC_MB145, cisplatin and BGB IC40 combos (AID 1671461); conditions: BT084 medulloblastoma cells, drug combinations, stronger effect = higher value;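 note: cells exposed to drugs for 96 hours; 0% = vehicle DMSO and 100% = high DMSO full killing control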
[16] = RCMB18 cell growth, single agent and combined, cisplatin and BGB IC40 combos (AID 1671462); conditions: RCMB18 medulloblastoma cells, stronger effect = higher value;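 note: cells exposed to compound for four days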
[17] = CRL1545 cell growth, single agent and combined, cisplatin and BGB IC20 combos (AID 1671464); conditions: CRL1545 osteosarcoma cells, stronger effect = higher value;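 note: cells exposed to compound for 96 hours before readout; 0% = vehicle DMSO and 100% = high DMSO killing control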
[18] = measured here: combination with BGB IC40, at 0.05 µM
[19] = measured here: with BGB IC20 combination, at 0.5 µM
[20] = measured here: with cisplatin IC20 combination, at 0.5 µM
[21] = measured here: combination with cisplatin, at 0.5 µM
[22] = measured here: combination with cisplatin, at 5 µM

Q: For CC(C=CC(=O)NO)=CC(C)C(=O)c1ccc(N(C)C)cc1 (centres undefined), which fold change ([1]; stronger effect = lower value, cell number ratio, induced over uninduced) is on record?
A: 0.905 (inactive)

Q: And the fold change ([1]; measured here: relative caspase fold change +Dox/-Dox)?
A: 0.765

Q: What about the cell count ([1]; measured here: total cells with miR-34 induction, stronger effect = lower value) of the same compound?
A: 830

Q: And the cell count ([1]; measured here: total cells without miR-34 induction)?
A: 918

Q: And the z-score ([2]; MELAS cybrid survival, CellTiter-Glo 48 h, stronger effect = higher value)?
A: -0.131 (inactive)

Q: What about the z-score ([2]; Rieske KO mouse fibroblast survival, CellTiter-Glo 72 h) of the same compound?
A: -2.46

Q: What about the inhibition ([3]; at 0.5 µM, stronger effect = higher value) of the same compound?
A: 124% (active)

Q: And the inhibition ([3]; measured here: combination with BGB IC20, at 0.005 µM)?
A: -30%

Q: What about the inhibition ([3]; measured here: combination with BGB IC40, at 0.005 µM) of the same compound?
A: -20.9%

Q: And the inhibition [3, 18]?
A: -37.3%

Q: What about the inhibition ([3]; measured here: combination with cisplatin, at 0.5 µM, stronger effect = higher value) of the same compound?
A: 130%

Q: And the inhibition ([3]; measured here: combination with cisplatin, at 5 µM, stronger effect = higher value)?
A: 120%

Q: What about the inhibition ([4]; BGB combo, at 5 µM) of the same compound?
A: 99.8%

Q: And the inhibition ([4]; at 0.5 µM)?
A: 92.3% (active)

Q: And the inhibition ([4]; cisplatin combo, at 5 µM)?
A: 99.9%

Q: What about the inhibition [4, 19] of the same compound?
A: 85.6%

Q: And the inhibition [4, 20]?
A: 98.3%

Q: And the inhibition ([4]; single agent, at 5 µM)?
A: 99.9%

Q: And the inhibition ([5]; BGB IC20 combo, at 0.005 µM)?
A: 83.1%

Q: What about the inhibition ([5]; BGB IC40 combo, at 0.005 µM) of the same compound?
A: 90.3%

Q: What about the inhibition ([5]; BGB IC40 combo, at 0.05 µM) of the same compound?
A: 97.7%

Q: What about the inhibition ([5]; at 0.5 µM) of the same compound?
A: -36.8% (inactive)

Q: And the inhibition ([5]; cisplatin combo, at 0.05 µM)?
A: 97.7%

Q: What about the inhibition ([5]; cisplatin combo, at 0.5 µM) of the same compound?
A: -29%

Q: What about the inhibition ([5]; cisplatin combo, at 5 µM) of the same compound?
A: -20.2%

Q: What about the inhibition ([5]; measured here: 5 uM single agent, at 5 µM) of the same compound?
A: -13.2%

Q: What about the inhibition ([6]; at 0.5 µM) of the same compound?
A: 87.3% (active)

Q: And the inhibition [6, 18]?
A: 4.15%

Q: What about the inhibition [6, 21] of the same compound?
A: 99.9%

Q: What about the inhibition [6, 22] of the same compound?
A: 98.9%

Q: What about the inhibition ([7]; at 0.5 µM) of the same compound?
A: 98.7% (active)

Q: And the inhibition ([7]; measured here: with BGB IC20, at 0.5 µM)?
A: 97.4%

Q: What about the inhibition ([7]; measured here: with BGB IC20, at 5 µM) of the same compound?
A: 99.9%

Q: What about the inhibition ([7]; measured here: with cisplatin IC20, at 0.5 µM) of the same compound?
A: 99.9%

Q: And the inhibition ([7]; measured here: with cisplatin IC20, at 5 µM)?
A: 100%

Q: What about the inhibition ([7]; single agent, at 5 µM) of the same compound?
A: 99.9%

Q: What about the inhibition ([8]; at 0.5 µM) of the same compound?
A: 70.4% (inactive)

Q: What about the inhibition ([8]; measured here: combination with BGB at IC20, at 0.5 µM) of the same compound?
A: 75.9%

Q: And the inhibition ([8]; measured here: combination with cisplatin at IC20, at 0.5 µM)?
A: 61.3%

Q: What about the inhibition ([9]; at 0.5 µM) of the same compound?
A: 89% (active)

Q: What about the inhibition ([9]; measured here: combo with BGB at IC20, at 0.5 µM) of the same compound?
A: 79.1%

Q: What about the inhibition ([9]; measured here: combo with cisplatin at IC20, at 0.5 µM) of the same compound?
A: 99.7%

Q: And the inhibition ([10]; at 0.5 µM)?
A: 67.5% (inactive)

Q: And the inhibition ([10]; measured here: inhibition with BGB combination, at 0.05 µM)?
A: -6.23%

Q: And the inhibition ([10]; measured here: inhibition with cisplatin combination, at 0.05 µM)?
A: 29.6%

Q: What about the inhibition ([11]; at 0.5 µM) of the same compound?
A: 78.3% (inactive)

Q: What about the inhibition [11, 21] of the same compound?
A: 92.3%

Q: And the inhibition [11, 22]?
A: 103%

Q: What about the inhibition ([12]; at 0.5 µM) of the same compound?
A: 53.4% (inactive)

Q: What about the inhibition ([12]; measured here: BGB combination, at 0.5 µM) of the same compound?
A: 39%

Q: What about the inhibition ([12]; measured here: BGB combination, at 5 µM) of the same compound?
A: 63.1%

Q: And the inhibition ([12]; measured here: cisplatin combination, at 0.5 µM)?
A: 54.4%

Q: And the inhibition ([12]; measured here: cisplatin combination, at 5 µM)?
A: 81.3%

Q: What about the inhibition ([13]; BGB combination, concentration series, at 5 µM) of the same compound?
A: 116%

Q: And the inhibition ([13]; at 0.5 µM)?
A: 68.2% (inactive)

Q: And the inhibition ([13]; cisplatin combination, concentration series, at 5 µM)?
A: 131%

Q: And the inhibition [14]?
A: 97% (active)

Q: What about the inhibition ([14]; measured here: combo with BGB IC20) of the same compound?
A: 96.5%

Q: And the inhibition ([14]; measured here: combo with cisplatin IC20)?
A: 96%

Q: And the inhibition ([15]; at 0.5 µM)?
A: 86.5% (active)

Q: What about the inhibition ([15]; cisplatin combination, at 0.5 µM) of the same compound?
A: 101%

Q: What about the inhibition ([15]; cisplatin combination, at 5 µM) of the same compound?
A: 104%

Q: And the inhibition ([15]; measured here: BGB IC40 combination 0.05 uM, at 0.05 µM)?
A: 36.8%

Q: What about the inhibition ([15]; single agent, at 5 µM) of the same compound?
A: 106%

Q: What about the inhibition ([16]; at 0.5 µM) of the same compound?
A: 83.6% (active)

Q: And the inhibition ([16]; cisplatin combo, at 5 µM)?
A: 98.1%

Q: What about the inhibition ([16]; measured here: BGB IC40 combination, at 0.05 µM) of the same compound?
A: 13.5%

Q: And the inhibition [16, 21]?
A: 87.1%

Q: And the inhibition ([16]; single agent, at 5 µM)?
A: 98.2%

Q: What about the inhibition ([17]; at 0.5 µM) of the same compound?
A: 88.1% (active)

Q: What about the inhibition [17, 19] of the same compound?
A: 86.4%

Q: What about the inhibition [17, 20] of the same compound?
A: 88.7%

Q: What about the inhibition ([17]; single agent, at 0.05 µM) of the same compound?
A: 54.1%

Q: What about the inhibition ([17]; single agent, at 5 µM) of the same compound?
A: 87.3%
